# Laboratory results as given in PMC12136788.
# Where a chain is given by its changes, count along the chain named. Whole data set: some 24,000 sequences, median “enrichment r” near 0.99, cut for the highest 2% near 3.7. The list comes from a sample in which the highest values are over-represented; it also holds similar and randomly drawn sequences.
# T1: UNK ZnF1-3 (human, UniProt Q9C0B0 31-174)
# T1 sequence: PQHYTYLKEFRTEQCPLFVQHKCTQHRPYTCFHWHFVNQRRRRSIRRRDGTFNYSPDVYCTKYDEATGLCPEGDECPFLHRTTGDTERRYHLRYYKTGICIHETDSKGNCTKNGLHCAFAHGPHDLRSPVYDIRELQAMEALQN
# B1: chr2:42509997:42509998:+_ENSG00000143924_ENST00000318522|hu_mus|hu_hu_hu_mus_True|28_48 (ssRNA)
# RNA: GGGAGUUCUACAGUCCGACGAUCUCGCUGAGUCCUCUCCUCAUAAUUAAACAGGACUACCACUGAGGCGAUAAAAUAAACUAUCUCCCCGGUCGGAAGCAGGUAUACAUUAGCUCUACAGUCCUUUCCUCGAUAACCGUAUACCAACAGAGGAUUGAGCAUCA
# B2: chr3:108363203:108363204:-_ENSMUSG00000068732_ENSMUST00000090546|mus_hu|FALSE|FALSE (ssRNA)
# RNA: GGGAGUUCUACAGUCCGACGAUCCCAGGUUUUGAGACGAGGUACUUUCUUGAAGUAGGCACAGGUGCAAACAAAGAGCAAACCAAACACCAGAAUCCCAUCCAAGGAGUACACGUUCGUCAUGGCGGCUGGCCCUGGACCUGGCAACAGAGGAUUGAGCAUCA
# B3: chr2:216981417:216981418:+_ENSG00000079246_ENST00000392132|hu_hu|hu_hu_hu_mus_True|48_58 (ssRNA)
# RNA: GGGAGUUCUACAGUCCGACGAUCCUGAUACUGGUCCUUGCCAGCAAGGGCAUUAUCAGUGCCAUCUGUGCCAUAGAGGACUAAAGCAAUCUCAUCCUUGCUCUCCGAAAAUACCUGUCGUUGGACAAACAUAGUCAUCACUUUCAACAGAGGAUUGAGCAUCA
# B4: 91404753_91404873_2338_CDS_ENSG00000122482_ENST00000337393|human|control|control (ssRNA)
# RNA: GGGAGUUCUACAGUCCGACGAUCAGGUUUUUGGUCAACGCUGCUUUUAAUUGUAACAUUCUUAUGAGGAGAGCUGUUUUGAUUGCACAUGUUUACACCUGAUUGGGCAAUGCUUUUCCGAGCUUUCUGUAUUCUGUGUGGCCGCAACAGAGGAUUGAGCAUCA
# B5: chr2:153593888:153593889:+_ENSMUSG00000027479_ENSMUST00000028981|mus_hu|FALSE|FALSE (ssRNA)
# RNA: GGGAGUUCUACAGUCCGACGAUCAGUAGUGGGUGAGACACAUUUUGCAGAAUCCUGCCAAACAAAGGAACUGAAUAGGCUGUGGGCAAAGCAAAUGAGGGAGAGUUAAGGAAUGAAGUAUUUUAAAUAUUAAUAAUUAAUUCACAACAGAGGAUUGAGCAUCA
# B6: 77768493_77775406_9844_CDS_ENSG00000091656_ENST00000521891|human|control|control (ssRNA)
# RNA: GGGAGUUCUACAGUCCGACGAUCACUGCUGAGAGACAGGGCAGGAGACGAAGUAGCUGAAGUAGGAAACCCAAGCAUGCCUGCACCGGGAGGUGUUAAAGUGUUUGAAUUUUGUGGAAAUCCCGGCAAGGAGGAUGGACCGUUCAACAGAGGAUUGAGCAUCA
# B7: chr2:153593888:153593889:+_ENSMUSG00000027479_ENSMUST00000028981|mus_mus|FALSE|FALSE (ssRNA)
# RNA: GGGAGUUCUACAGUCCGACGAUCCUCAGUAGUGGGUAACACAUUUUGCAGAGUUCGCCAAACAAAGGAAUUGAAUAGGCUAUGGGUAAAGCAAUUGAGGGAGAAUUAAGGAAUGAAGUAUUUUAAAUAUUAAUAUUUCAGUCACAACAGAGGAUUGAGCAUCA
# B8: chr6:39351226:39351227:-_ENSMUSG00000029922_ENSMUST00000031985|mus_hu|FALSE|FALSE (ssRNA)
# RNA: GGGAGUUCUACAGUCCGACGAUCGACAAAGUUAGAUGUGAUCCGGCAUUCUGGGCAGGACUUUAUGAUCUUGCUCUCAAAUUGCUUAGCACUCCUCCACUUGCGAAUGCACUUGAGACAGUAGGUGUGGUUGCAGUUGGAGAGCAACAGAGGAUUGAGCAUCA
# B9: chr3:54535082:54535083:-_ENSMUSG00000027752_ENSMUST00000029316|mus_mus|FALSE|FALSE (ssRNA)
# RNA: GGGAGUUCUACAGUCCGACGAUCGCAGGCAUCCAAAAUGUUCCCAUCGUAGUCUAGACAAAUGAGGUCACAGUAUAGAACCCAAGCAAGCUUGCCUGGAGAAAUGCAUAAAUCCUCUUUCUUAAUCACCUGUGAGUUGUCAACCAACAGAGGAUUGAGCAUCA
# B10: chr4:144447494:144447495:+_ENSG00000153147_ENST00000283131|hu_hu|motif|central (ssRNA)
# RNA: GGGAGUUCUACAGUCCGACGAUCCCAGUUGUGUAAUGUAGACUUAGGAACCAAAACCAUAUGAGGCCCAGGAAUGUUUCGGUAAUGUUUCAUGUACCCAAGAAGAGAAAUUGUUUGAAGAGUCUUUCCUAGGCCCAUUUCAUCCAACAGAGGAUUGAGCAUCA
# B11: chr4:99801976:99801977:-_ENSG00000151247_ENST00000280892|hu_hu|motif|central (ssRNA)
# RNA: GGGAGUUCUACAGUCCGACGAUCAACACAUUUAUGGAUUCUGGGGAUGUGUACUGUAAUUCUUUGAUUGGGAUAGUGGAAACUCGGGCCAAAAAAAAAAAAAAAAAUGAACACAGAAGUACAAGACAAAGGCGAAUGAGACUUCAACAGAGGAUUGAGCAUCA
# B12: chr4:124323795:124323796:+_ENSG00000164056_ENST00000339241|hu_hu|FALSE|FALSE (ssRNA)
# RNA: GGGAGUUCUACAGUCCGACGAUCCCAUGAGUUAGACCUUGGCAACAGGGGAAGAGAAGGUGGGAAACAGGGAAAAAUUCUAAAGAAAACAAAAACAAAAACAAAAACAAAAAACAGCCACAACUUGAAAGCUAAAAGUUCAGGCAACAGAGGAUUGAGCAUCA
# B13: chr15:103023242:103023243:-_ENSMUSG00000009575_ENSMUST00000118152|mus_hu|FALSE|FALSE (ssRNA)
# RNA: GGGAGUUCUACAGUCCGACGAUCAACAUCUGAACUAGCAGCUUUGAUGAGGGGUGGGGGGCAGAAAAUUUGCCGAGUCACUAAGUAGUUCCAGUCUUGGAGACAGCUCAGUGAGGACCAAAGCCUGUGUGUCAGGCUUAAACUCAACAGAGGAUUGAGCAUCA
# B14: chr4:124323795:124323796:+_ENSG00000164056_ENST00000339241|hu_hu|motif|central (ssRNA)
# RNA: B12 RNA with U80G, A81G
# B15: chr2:69570450:69570451:+_ENSMUSG00000042133_ENSMUST00000090858|mus_hu|FALSE|FALSE (ssRNA)
# RNA: GGGAGUUCUACAGUCCGACGAUCACAAAGACAACGAAAGUUCUCGCAUGUUUUGGGGCACACAUCAGAAAAUAAUUCAAAGACAACUCUUCCAGCAGGUUGAUUGUUAAUGGCAAUGUCAAAAAAACAUCGAGGACGUUGAACCAACAGAGGAUUGAGCAUCA
# B16: chr11:75578338:75578339:+_ENSMUSG00000020849_ENSMUST00000067664|perfect_dup|FALSE|FALSE (ssRNA)
# RNA: GGGAGUUCUACAGUCCGACGAUCAAAGGGGAGGGGAGAAAAAAAAAAAAGAAAAAGAAAGAAAAACAACAGGGCAGGAACCUAAAUUCUGAGACCAAAUGUGAAAGUCAAAUUUGGUGGUUCUCAGUGACAAUGGGGAACUUCCAACAGAGGAUUGAGCAUCA
# B17: chr11:75578338:75578339:+_ENSMUSG00000020849_ENSMUST00000067664|perfect_dup|motif|central (ssRNA)
# RNA: B16 RNA with U82G, A83G
# B18: chr7:135839593:135839594:+_ENSMUSG00000042105_ENSMUST00000151237|mus_hu|FALSE|FALSE (ssRNA)
# RNA: GGGAGUUCUACAGUCCGACGAUCAGAAUCAGUCACUUCAACAGAGUAAAGCUCUAAAGACACCAGACGAACCAAUACUUGUUGGAAUAUGCCAUACAACUUUCUUACUGUGGGGAUUACAGGGGCAGCCCUGGUUCUGUGUGGCAACAGAGGAUUGAGCAUCA
# B19: 36153137_36166621_529_CDS_ENSG00000145604_ENST00000274255|human|control|control (ssRNA)
# RNA: GGGAGUUCUACAGUCCGACGAUCCGCUAGGCGAUACCACCUCUUACAAACACCAGAGACCUUUAGCAGCUCAGGGAGGCACAGACAGGAAAAGAUUCCCAAGAGCAGCUCAUCCGGAAGGGAGUCCCAUGAAACACCUGGAAACAACAGAGGAUUGAGCAUCA
# B20: chrX:7701523:7701524:-_ENSMUSG00000031166_ENSMUST00000033506|mus_mus|FALSE|FALSE (ssRNA)
# RNA: GGGAGUUCUACAGUCCGACGAUCCAGGCAAGUGUGGGGUCCACCCAAACAGUAGCUGCCAAUGUUGGGGAGUUUGACAACCUAACCUGGUGAAAGCCCCGUGGUUGAACUUAACAUUCUGCACCUAAUUUCCCUACUGCUGUCCAACAGAGGAUUGAGCAUCA
# B21: 18505133_18505253_973_CDS_ENSG00000101310_ENST00000262544|human|control|control (ssRNA)
# RNA: GGGAGUUCUACAGUCCGACGAUCUUCACAGCUUAGCUCAUGAACCUGCACCAUCCUUCCAAAUGUGAUCAGACCCACCAGAGCAUCUGGAGGAAGAAGACUCAGGGACAUCUGCAGGGACUCUUUGAGUGCUUGAAGGUCAUCCAACAGAGGAUUGAGCAUCA
# B22: chr7:116176368:116176369:+_ENSMUSG00000031028_ENSMUST00000033341|mus_hu|FALSE|FALSE (ssRNA)
# RNA: GGGAGUUCUACAGUCCGACGAUCAGACACACACAUACACAGACGGACACAGAGCACCUUGGAGCCAGAAGGAAAGGAAAGCUAGACUUGGAGAAGAGUUGGGGAAGUGAACUUCACCACUCUGCAGAAUUGUUCUGGGGCAGACAACAGAGGAUUGAGCAUCA
# Biological target: T1, UNK ZnF1-3
# Assay: nsRBNS (natural sequence RNA bind-n-seq); RBNS binding buffer (assumed for nsRBNS): 25 mM Tris pH 7.5, 150 mM KCl, 3 mM MgCl2, 0.01% Triton X-100, 500 ug/ml BSA, 20 U/ml SUPERase-In, 4 C; UNK is unkempt and MSI1 is Musashi-1; names of the RNAs are library labels; protein concentration not given here; high values mean tight binding
row,Binder,binding signal
1,B1,1.03 enrichment R
2,B2,1.56 enrichment R
3,B3,0.722 enrichment R
4,B4,0.646 enrichment R
5,B5,4.38 enrichment R
6,B6,1.52 enrichment R
7,B7,2.24 enrichment R
8,B8,0.754 enrichment R
9,B9,1.32 enrichment R
10,B10,1 enrichment R
11,B11,3.29 enrichment R
12,B12,4.13 enrichment R
13,B13,1.22 enrichment R
14,B14,3.58 enrichment R
15,B15,1.49 enrichment R
16,B16,4.7 enrichment R
17,B17,5.06 enrichment R
18,B18,1.69 enrichment R
19,B19,1.46 enrichment R
20,B20,1.26 enrichment R
21,B21,1.32 enrichment R
22,B22,3.99 enrichment R
